Whole data set: some 33,000 sequences, median “e-score” near -0.053, cut for the highest 2% near 0.38. The sample holds the highest values, similar sequences and a random draw of the others, so the mix is not that of the screen.

The values that follow come from PMC10668032, “Altered binding affinity of SIX1-Q177R correlates with enhanced WNT5A and WNT pathway effector expression in Wilms tumor”.

This test addresses T1, SIX1 homeodomain (reference allele) (human, UniProt Q15475 108-198).
T1 sequence: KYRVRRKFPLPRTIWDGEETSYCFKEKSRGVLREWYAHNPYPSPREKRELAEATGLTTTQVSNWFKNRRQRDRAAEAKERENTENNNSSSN
Briefly: universal protein binding microarray; Universal all-10-mer PBM (8x60K, AMADID 030236), 300 nM GST-tagged protein, Alexa Fluor 488 anti-GST; buffer, salt, pH and temperature not stated (as in Berger); high values mean tight binding. The following applies: protein: ivt; tags: N-terminal GST; dsDNA, one strand shown. In short, it runs like this: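 GST-tagged homeodomains were made by in vitro transcription/translation and quantified by anti-GST western blot against a recombinant GST standard curve. They were applied in duplicate at 300 nM final concentration to universal 'all 10-mer' protein binding microarrays (8×60K format). Binding was quantified as 8-mer E-scores with the Universal PBM Analysis Suite.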
Consider GACACCCC, for which the binding signal is 0.436 ± 0.0137 E-score. As for ATTTGATA, the binding signal turned out to be 0.397 ± 0.0881 E-score. Regarding AACCGAGA, the binding signal was 0.162 ± 0.046 E-score. For TATGCGGA the value was 0.284 ± 0.018 E-score; for ACAAGGTA, 0.192 ± 0.0136 E-score; for TACAGGTA, 0.244 ± 0.0285 E-score. For AACGTATA the value was 0.167 ± 0.109 E-score. For ACTACTCG the value was 0.163 ± 0.00508 E-score.

As to ACCTTATA, the binding signal was 0.17 ± 0.0678 E-score.

With GATCAAAA, the binding signal stood at 0.234 ± 0.0678 E-score. Regarding ACGTATCA, the binding signal was found to be 0.474 ± 0.0189 E-score. In the case of GCATATCA, the binding signal was 0.449 ± 0.0321 E-score. For ATATGAGG the value was 0.156 ± 0.0225 E-score.

For the sequence ATCGCATA, the binding signal was found to be 0.287 ± 0.0238 E-score. For ATTGAGTA the value was 0.192 ± 0.0104 E-score; for ATCATTAG, 0.281 ± 0.0368 E-score; for CAACACCA, 0.282 ± 0.0199 E-score. For AGAGGATA, the binding signal amounted to 0.326 ± 0.0175 E-score. In the case of ATACCGAG, the binding signal was 0.304 ± 0.0181 E-score. As to GAAGTATA, the binding signal is 0.261 ± 0.108 E-score. Under AGGGTGTA stands 0.313 ± 0.048 E-score; under ATACATTC, 0.188 ± 0.0482 E-score; under GCGTTAGA, 0.197 ± 0.00519 E-score. Under GTATCCAC stands 0.3951 ± 0.00369 E-score; under ATATACCG, 0.393 ± 0.00521 E-score; under ACTATACG, 0.247 ± 0.0175 E-score.

With CAGGATCA, the binding signal stood at 0.386 ± 0.00253 E-score. On to TATCCGGA, for which the binding signal stood at 0.3912 ± 0.000898 E-score. For the sequence TACCCCAA, the binding signal stood at 0.174 ± 0.0539 E-score. Turning to CCGGTGTC, the binding signal was determined as 0.431 ± 0.0182 E-score.

Consider GAGATCAC, for which the binding signal was 0.368 ± 0.00856 E-score. As for CACAGATA, the binding signal stood at 0.205 ± 0.00976 E-score.

In the case of GTCTCGTA, the binding signal amounted to 0.172 ± 0.0154 E-score. CCCTGATC: the binding signal stood at 0.33 ± 0.0305 E-score. Under GTGTGATA stands 0.411 ± 0.0318 E-score; under ACATATCC, 0.381 ± 0.0241 E-score; under CGTAATCC, 0.276 ± 0.00776 E-score.

As for AATTAATA, the binding signal was found to be 0.191 ± 0.0409 E-score.

Regarding CATACGGA, the binding signal came out at 0.178 ± 0.0693 E-score. Consider GATACATA, for which the binding signal was determined as 0.398 ± 0.0255 E-score.

As for TATCCCCA, the binding signal came out at 0.35 ± 0.00527 E-score. For GTATAGAC the value was 0.276 ± 0.00412 E-score; for CCGACAGA, 0.195 ± 0.026 E-score. In the case of AGATAGGA, the binding signal was found to be 0.175 ± 0.0479 E-score. GGATTAGA: the binding signal amounted to 0.165 ± 0.00327 E-score. For CGTTGATC the value was 0.152 ± 0.0357 E-score; for ATACTTGA, 0.222 ± 0.103 E-score. Under TGGGATAA stands 0.176 ± 0.0405 E-score; under AAAAGTAT, 0.204 ± 0.154 E-score. Under CGTGATCC stands 0.41 ± 0.0121 E-score; under CGATCGGA, 0.24 ± 0.0149 E-score; under AGATAGTC, 0.172 ± 0.0352 E-score. As for CCCGTATA, the binding signal came out at 0.29 ± 0.023 E-score. As for AACGGATC, the binding signal was 0.376 ± 0.0111 E-score.

As to GAGATCAA, the binding signal is 0.31 ± 0.0391 E-score. TGGTATAA: the binding signal worked out at 0.287 ± 0.0507 E-score. Consider ATCCCGGG, for which the binding signal came to 0.345 ± 0.0141 E-score.

Regarding CGATATAG, the binding signal was 0.362 ± 0.0306 E-score. Under TGAGATCA stands 0.33 ± 0.0117 E-score; under ATAGTATG, 0.258 ± 0.00892 E-score. For CTATCCAC the value was 0.219 ± 0.0193 E-score; for TCGATACA, 0.348 ± 0.00588 E-score. For GATCATCC the value was 0.41 ± 0.0124 E-score.

Turning to TATGGTAA, the binding signal turned out to be 0.166 ± 0.0578 E-score. Under AACGGTAT stands 0.234 ± 0.0543 E-score; under AATACCGA, 0.321 ± 0.0139 E-score. Under CATATCAC stands 0.446 ± 0.0382 E-score. For GGATCATA the value was 0.433 ± 0.0211 E-score; for GATCTGCC, 0.334 ± 0.00569 E-score; for AACGATCT, 0.176 ± 0.00697 E-score. Take GATATGAA: the binding signal stood at 0.259 ± 0.0356 E-score. For CCAATACC the value was 0.324 ± 0.0157 E-score. ATCATCGG: the binding signal came out at 0.365 ± 0.0324 E-score.

On to CATATGAG, for which the binding signal was 0.19 ± 0.0156 E-score.

For the sequence AATGATAC, the binding signal was 0.467 ± 0.0253 E-score. For ATATGGTA, the binding signal is 0.256 ± 0.011 E-score. For GATTATAA, the binding signal turned out to be 0.165 ± 0.0198 E-score.

As for AAGAGATA, the binding signal came out at 0.235 ± 0.141 E-score. Under GTGGGATA stands 0.348 ± 0.0178 E-score. For the sequence AGCCATCG, the binding signal was determined as 0.173 ± 0.0382 E-score. For ATATCGTC the value was 0.382 ± 0.0428 E-score.

On to CGATCCCA, for which the binding signal is 0.346 ± 0.0579 E-score. Under GAGATCGC stands 0.27 ± 0.0213 E-score; under ATCATTCC, 0.291 ± 0.0446 E-score. Under AGGGTATG stands 0.28 ± 0.0175 E-score; under AGTATTAC, 0.188 ± 0.0763 E-score.
